# Screening results (PubChem BioAssay)
# Most compounds without a hit are left out; they make up all but 2.3% or so of the library.
# MARV entry inh – qHTS for inhibitors of binding or entry into cells for Marburg Virus; Marburg virus pseudotyped entry inhibition, cell reporter; Potency, µM (highest dose often 37.8 µM), inactives show top-dose activity change, negative = inhibition, hits mostly inhibitors; actives 1.8% (n = 300,000); AID 540276, 2011; calls by dose curve; tested in HEK293 cells
# AmpC detergent – qHTS Inhibitors of AmpC Beta-Lactamase (assay with detergent). AmpC hydrolysis of nitrocefin, absorbance 480 nm, 0.01% Triton. P00811. AID 485294, 2010. Potency, µM (doses to about 114 µM), for the others: at the highest dose activity change, negative = inhibition, most hits filed as inhibitors. actives 0.041% (n = 370,000);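 also: 0% = no-compound wells and -100% = no-enzyme wells; nearly all actives have a fitted effect of over 25% in size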
# Target sequence (P00811 whole entry, looked up): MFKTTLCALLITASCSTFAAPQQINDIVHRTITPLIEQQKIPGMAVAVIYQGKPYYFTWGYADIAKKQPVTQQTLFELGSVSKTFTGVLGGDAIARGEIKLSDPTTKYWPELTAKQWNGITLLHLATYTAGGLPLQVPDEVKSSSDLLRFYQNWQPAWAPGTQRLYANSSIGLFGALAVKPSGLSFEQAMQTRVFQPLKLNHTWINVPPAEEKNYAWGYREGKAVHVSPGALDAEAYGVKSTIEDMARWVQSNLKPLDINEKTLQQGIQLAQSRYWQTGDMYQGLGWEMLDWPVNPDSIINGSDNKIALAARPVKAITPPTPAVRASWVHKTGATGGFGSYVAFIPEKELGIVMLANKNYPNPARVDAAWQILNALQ
#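 AmpC (5.3 nM in the dispensed reagent) in 20 mM phosphate pH 7.0 with 0.01% (detergent screen) or 0.0001% Triton X-100 was preincubated with compounds for 15 min at room temperature. Nitrocefin was then added from an 800 uM solution, and hydrolysis was followed at 480 nm.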
# AmpC inh no detg – qHTS Inhibitors of AmpC Beta-Lactamase (assay without detergent) | P00811 | AmpC nitrocefin hydrolysis, absorbance 480 nm, 0.0001% Triton | Potency, µM (top dose mostly 57.1 µM), for the others: at the top dose activity change, negative = inhibition, hits mostly inhibitors | actives 0.52% (n = 330,000) | AID 485341, 2010;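 also: plate controls were no compound for no effect and no enzyme for full effect; nearly all actives have a fitted effect of over 20% in size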
#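 20 mM phosphate pH 7.0 + 0.01% (detergent screen) or 0.0001% Triton X-100; 5.3 nM AmpC reagent; cpd preinc 15 min RT; nitrocefin (800 uM stock) to start; A480 q20 s × 4 min; Activity was normalised to no-enzyme and no-compound control wells.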
# AMA1-RON2 inh – qHTS for Inhibitors of AMA1-RON; Towards Development of Antimalarial Drug Lead: Primary Screen; AlphaScreen AMA1-biotinylated RON2 peptide binding; Potency, µM (top dose mostly 58.2 µM), without a hit: at the top dose activity change, negative = inhibition, hits mostly inhibitors; Plasmodium falciparum AMA1 (3D7) - RON2 peptide interaction; actives 0.2% (n = 360,000);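 also: 0% = vehicle wells and -100% = peptide control; nearly all actives have a fitted effect of over 45% in size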
#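 AMA1 (3D7) with his tag at 25 nM final met compounds first, then biotinylated RON2 peptide at 25 nM; detection used donor plus acceptor beads, 10 µg/mL apiece, read by AlphaScreen after 30 min at room temperature.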
# LASV entry inh – qHTS for Inhibitors of binding or entry into cells for Lassa Virus; Potency, µM (doses to about 37.9 µM), for the others: at the top dose activity change, negative = inhibition, usual class: inhibitors; AID 540256, 2011; Lassa virus pseudotype entry inhibition, cell reporter; actives 1.2% (n = 300,000); calls by dose curve; tested in HEK293 cells; also: nearly all actives have a fitted effect of over 50% in size
# An asterisk follows results filed as active; ? = inconclusive; / = no result given; ! = not confirmed by another sample; [ ] = remark or other dose. Unless noted, calls follow the shape of the dose curve; as a rule, active = well fitted curve in the direction sought with a large enough effect; inconclusive = small, poorly fitted or top-dose-only effect, or another doubt; inactive = no such curve, though single readings can be large; an effect the other way counts as inactive or inconclusive. Unless noted, % is scaled to controls: 0 for no effect and ±100 for the full control effect; potency is read from the fitted curve at half-maximal effect.
SMILES,MARV entry inh,AmpC detergent,AmpC inh no detg,AMA1-RON2 inh,LASV entry inh
CCCCCCCCNC(=O)CC(NS(=O)(=O)c1ccc(NC(C)=O)cc1)C(C)C (configuration not stated),7.7%,?,38.6%,-17.1%,2.06µM*
Cc1cn2c(=O)cc(COC(=O)c3cccc(NC(=O)C(C)Oc4ccccc4)c3)nc2s1 (configuration not stated),/,-2.3%,/,/,-2.2%[46.1 µM]
COc1cccc(-n2ccn(CC(=O)c3ccc(F)cc3)c(=O)c2=O)c1,/,20.9%,/,/,4.6%[46.1 µM]
Cn1c(SCCOc2ccccc2F)nc2ccccc2c1=O,3.55µM*,?,-16.3%,-0.4%,2.6%
CC(C)C1=C2OC(N)=C(C#N)C(C#N)=C2[C@H](C)CC1,-1.3%,/,/,/,/
CCN(c1ccccc1)S(=O)(=O)c1cc(C(=O)Nc2ccc(F)c(F)c2)ccc1F,?,-5.3%,-54.0%,1.0%,14.1µM*
Cc1ccc(-c2nc3cc(Br)cnc3nc2-c2ccc(C)cc2)cc1,3.16µM*,1.9%,-21.9%,-12.7%,?
C=CCn1c(=NC(=O)c2cccs2)sc2cccc(OC)c21,-17.2%,10.0%,-33.9%,3.4%,-20.3%
Cc1ccc(NC(=O)c2cnn(-c3ccccc3)c2C)cc1C,?,-9.6%,-28.2%,3.0%,3.16µM*
COc1ccc(Nc2nc(NC(C)(C)C)nc(N3CCOCC3)n2)c(OC)c1,13µM*,-4.9%,106.4%,?,-6.8%
CC1=CC2OC3CC4OC(=O)C=CC=CC(=O)OCCC(C)C(O)C(=O)OCC2(CC1)C4(C)C31CO1 (configuration not stated),?,/,/,15.3%,?
CCCc1cc(=O)oc2cc(OCC(=O)NCc3cccs3)ccc12,-0.4%,-6.9%,-36.5%,9.8%,5.5%
Cc1ccc(-n2cc(CN(C)Cc3ncc[nH]3)c(-c3cccc(C)c3)n2)cc1,?,-0.5%,178.7%,2.1%,?
Nc1ccc(CCNc2ncnc3c2ncn3[C@@H]2O[C@@H](CO)[C@H](O)[C@@H]2O)cc1,-6.2%,/,/,/,/
Cc1ccc(/C=N/NC(=O)c2cc(C)oc2C)cc1,10µM*,1.3%,-18.0%,-6.4%,?
COc1ccccc1N1CCN(/N=C\c2sccc2C)CC1,-0.8%[46.1 µM],?,-5.4%,12.6µM*,10.3%
Cc1ccccc1NS(=O)(=O)c1cc(C(=O)NCCSC2CCCCC2)ccc1C,?,-3.0%,1.26µM*,-7.8%,8.2µM*
NCCS,11.2µM*!,-10.4%,-10.1%,2.5%,-5.7%
COc1nc(N/N=C/c2ccc(-c3ccccc3[N+](=O)[O-])o2)nc(N2CCOCC2)n1,?,-1.5%,-24.2%,19.5%,1.4%
O=C1NC(=O)C(=Cc2ccc(Sc3ccccc3)o2)C(=O)N1,2.2%[46.1 µM],-2.0%,-24.3%,-19.1%,10.0%
COc1ccc(OC)c(CCNC(=O)Cn2sc3nc(C)cc(C)c3c2=O)c1,6.9%,50.1µM*,?,/,/
COc1ccc(Nc2ncnc3c2nc2n3CCCC2)cc1Cl,/,-0.9%,/,/,15.1%[46.1 µM]
O=C1N=C(O)CN1/N=C/C1C=CC(c2ccc([N+](=O)[O-])cc2)O1 (configuration not stated),16.0%,/,/,/,/
Cc1cc(C)cc(NC(=O)Cc2ccc(S(=O)(=O)N3CCCC3)s2)c1,?,1.1%,-21.3%,-10.2%,-8.3%
COc1cccc(NC(=O)Cn2cc(C(=O)C3CC3)c3ccccc32)c1,14.2%,?,28.2µM*,3.0%,2.9%[46.1 µM]
COc1ccccc1OC(C)C(=O)Nc1c(C(=O)c2ccc(Cl)cc2)oc2ccccc12 (configuration not stated),-11.8%[46.1 µM],24.2%,/,/,15.3%[46.1 µM]
O=C(NNC(=O)c1cc2ccccc2cc1O)Nc1ccc(F)cc1F,-2.1%,2.3%,12.6µM*,29.2%,-5.5%
COc1ccccc1NC(=O)Cn1cc(S(=O)(=O)Cc2ccccc2)c2ccccc21,/,13.1%,/,/,-1.3%[46.1 µM]
Oc1ccc(CNc2cccc(F)c2F)c2cccnc12,/,-9.9%,-19.3%,/,/
